Experiment [1] is described as follows: qHTS assay to identify small molecule agonists of the vitamin D receptor (VDR) signaling pathway - cell viability counter screen (AID 743224; active means well fitted curve in the direction sought with a large enough effect in the repeat runs; an effect the other way counts as inactive or inconclusive; further: series mostly up to about 63 µM; nearly all actives have a fitted effect of over 50% in size). In outline: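 In parallel with the bla FRET readout, cytotoxicity toward VDR-bla cells after 16 h compound exposure was assessed by CellTiter-Glo, with luminescence recorded after a 30 min room-temperature incubation.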
Background: Quantitative high-throughput screening tests each substance at several concentrations.

A short description of experiment [2]: qHTS assay to identify small molecule antagonists of the vitamin D receptor (VDR) signaling pathway - cell viability counter screen (AID 743225; active means well fitted curve in the direction sought with a large enough effect in the repeat runs; an effect the other way counts as inactive or inconclusive; further: nearly all actives have a fitted effect of over 50% in size). The gist of the method:
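Viability counter screen run in the same wells as the beta-lactamase reporter assay: HEK 293T VDR-UAS-bla cells, 16 h compound exposure at 37C with 3 nM (final) 1-alpha,25-dihydroxyvitamin D3. CellTiter-Glo luminescence, 30 min, room temperature.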

A short description of experiment [3]: qHTS assay to identify small molecule agonists of the NFkB signaling pathway - cell viability counter screen (AID 1159515). Further: series mostly up to about 61 µM; nearly all actives have a fitted effect of over 55% in size. In outline: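 Plate 2,000 NFkB-bla ME-180 cells/well; incubate overnight. Add compounds, 5 hr at 37 C. Add FRET substrate, 1.5 hr RT. Add CellTiter-Glo, 30 min RT; read luminescence.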
A short description of experiment [4]: qHTS assay to identify small molecule agonists of the endoplasmic reticulum stress response signaling pathway (AID 1159516; active means well fitted activation curve with a large enough effect in the signal ratio in the repeat runs, not every such curve was filed as active; the % refers to the signal ratio; further: potency means the concentration at half of the fitted maximal effect). The gist of the method:
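Beta-lactamase expression from the ER stress response element in HeLa reporter cells is quantified with the LiveBLAzer B/G FRET substrate, read at 405 nm excitation after 2 hr at room temperature, following 5 hr compound treatment at 37 C.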

Experiment [5] is described as follows: qHTS assay to identify small molecule agonists of the endoplasmic reticulum stress response signaling pathway - cell viability counter screen (AID 1159517). Further: series mostly up to about 61 µM; nearly all actives have a fitted effect of over 50% in size. The gist of the method: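 In parallel with the ESRE reporter read, cytotoxicity was scored by CellTiter-Glo luminescence (30 min, room temperature) on HeLa ESRE-bla cells dosed for 5 hr.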
The nature of experiment [6]: qHTS assay to identify small molecule antagonists of the retinoid-related orphan receptor gamma (ROR-gamma) signaling pathway - cell viability counter screen (AID 1159520; active means well fitted curve in the direction sought with a large enough effect in the repeat runs; an effect the other way counts as inactive or inconclusive; further: nearly all actives have a fitted effect of over 50% in size; further: potency means the concentration at half of the fitted maximal effect). The gist of the method: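 Tet-on ROR gamma CHO cells were given compounds for 2 hr, then doxycycline hyclate at 1 uM final, and incubated 16 hr at 37 C. Viability was measured as ATP content by CellTiter-Glo luminescence.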

Experiment [7] has as its target Nuclear receptor ROR-gamma (Homo sapiens) (UniProt P51449). As to the kind of experiment: qHTS assay to identify small molecule antagonists of the retinoid-related orphan receptor gamma (ROR-gamma) signaling pathway (AID 1159521; active means well fitted curve in the direction sought with a large enough effect in the repeat runs; an effect the other way counts as inactive or inconclusive; further: nearly all actives have a fitted effect of over 50% in size; further: potency means the concentration at half of the fitted maximal effect). The gist of the method: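 Luminescence readout (ONE-Glo, 30 min RT) after 16 h doxycycline induction; loss of signal scored as antagonism. CHO cells with TET-inducible RORγ and RORE-LUC reporter; compounds added 2 h before 1 uM final doxycycline.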

The nature of experiment [8]: qHTS assay to identify small molecule agonists of the AP-1 signaling pathway (AID 1159526).
The target in experiment [9] is Retinoic acid receptor RXR-alpha (Homo sapiens) (UniProt P19793). Put plainly: qHTS assay to identify small molecule agonists of the RXR signaling pathway (AID 1159527). Further: nearly all actives have a fitted effect of over 35% in size. In outline:
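Agonist mode; 9-cis retinoic acid positive control. HEK 293T UAS-bla reporter cells, 2% charcoal-stripped FBS, 16 hr compound exposure at 37 C/5% CO2. LiveBLAzer B/G FRET substrate 2 hr RT; ex 405, em 460/530 nm.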

Experiment [10] can be described thus: qHTS assay to identify small molecule agonists of the AP-1 signaling pathway - cell viability counter screen (AID 1159525). Further: nearly all actives have a fitted effect of over 55% in size. The gist of the method:
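Same-well cytotoxicity counter screen of the Tox21 10K library in ME-180 cells. The readout is ATP-dependent luminescence after 5 h compound treatment. Data are normalised to DMSO and tetra n-octyl ammonium bromide controls.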

We go through 25 molecules from PubChem BioAssay (Tox21).

Each structure is given as a SMILES string. Results filed as inconclusive are left out. Values without a mark were called inactive. Active and inactive are the calls of the source. Unless noted, the call rests on the fitted dose curve.

Retinoic acid receptor RXR-alpha (Homo sapiens), sequence (P19793 whole entry, looked up): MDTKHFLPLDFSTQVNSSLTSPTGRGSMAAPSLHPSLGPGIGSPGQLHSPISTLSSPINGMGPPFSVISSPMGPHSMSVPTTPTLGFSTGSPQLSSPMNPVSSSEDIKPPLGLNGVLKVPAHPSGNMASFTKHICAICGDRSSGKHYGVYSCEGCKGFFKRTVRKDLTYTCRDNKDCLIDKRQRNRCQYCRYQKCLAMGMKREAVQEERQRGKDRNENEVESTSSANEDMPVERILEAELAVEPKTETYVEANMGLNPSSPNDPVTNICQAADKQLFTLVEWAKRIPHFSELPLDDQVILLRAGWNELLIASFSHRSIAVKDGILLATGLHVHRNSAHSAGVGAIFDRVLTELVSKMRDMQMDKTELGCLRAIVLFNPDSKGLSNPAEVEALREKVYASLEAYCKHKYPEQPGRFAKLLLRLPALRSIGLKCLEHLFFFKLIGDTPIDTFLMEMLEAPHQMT

With `Nc1ccc(S(=O)(=O)Nc2ccccc2)cc1`, the Potency entry in [1], in experiment [2], in [3], in [4], in [5] and in experiment [6] was “inactive” throughout. In addition, the Potency result in [7], in [8] and in experiment [9] was “inactive” each time.

Consider `c1ccc(CNCCNCc2ccccc2)cc1`, for which the Potency entry in experiment [1], in [2], in experiment [3], in [4], in [5] and in [6] was “inactive” each time. For the same molecule, the Potency result in [7] and in [8] was “inactive” in each case.

For `CC(C)Nc1ccc(NC(C)C)c2c1C(=O)c1ccccc1C2=O`, the Potency result in experiment [1], in [3], in [4], in experiment [5] and in experiment [10] was “inactive” throughout. Also, the results for the Potency in experiment [6] and in [7] were 28.4 µM (active) and 25.3 µM (active), respectively.

Regarding `O=C1CCCCCCCCCCCC(=O)OCCO1`, the Potency entry in experiment [1], in [3], in experiment [4], in experiment [5], in experiment [6] and in experiment [7] was “inactive” each time. Besides, the Potency result in experiment [10] is “inactive”.

For `CCCCCCCC#N`, the Potency result in experiment [2], in [3], in experiment [4], in experiment [5], in experiment [6] and in experiment [7] was “inactive” each time. The Potency entry in experiment [10] is “inactive”.

With `Brc1c2ccccc2cc2ccccc12`, the Potency entry in [1], in experiment [2], in experiment [3], in experiment [5], in experiment [6] and in experiment [10] was “inactive” in each case. Also, the Potency entry in experiment [8] and in experiment [9] was “inactive” in each case. In addition, the Potency in experiment [4] is 49.5 µM (active).

On to `C[N+]1(CC2COC(c3ccccc3)(C3CCCCC3)O2)CCCCC1` (stereo unspecified), for which the Potency result in [1], in experiment [3], in [4], in experiment [5], in experiment [6] and in [10] was “inactive” each time. In addition, the Potency entry in [8] and in experiment [9] was “inactive” throughout.

Take `O=C(O)c1ccc(S(=O)(=O)O)cc1C(=O)O`: the Potency result in experiment [1], in experiment [3], in experiment [4], in experiment [5], in [6] and in [10] was “inactive” in each case. The Potency entry in experiment [8] and in [9] was “inactive” in each case.

Regarding `c1cc(CCCc2ccncc2)ccn1`, the Potency result in experiment [1], in experiment [2], in experiment [3], in experiment [4], in [5] and in experiment [6] was “inactive” each time. Also, the Potency entry in experiment [10], in experiment [8] and in experiment [9] was “inactive” throughout.

In the case of `CC1=CC=C(C(C)C)CC1`, the Potency result in experiment [1], in experiment [2], in [3], in [4], in [5] and in experiment [6] was “inactive” in each case. In addition, the Potency result in experiment [10], in experiment [8] and in experiment [9] was “inactive” each time.

Consider `CCCCCCCCCOS(=O)(=O)O`, for which the Potency entry in experiment [1], in experiment [2], in [3], in [4], in experiment [5] and in experiment [6] was “inactive” throughout. Also, the Potency result in experiment [10], in experiment [8] and in [9] was “inactive” each time.

As to `Nc1cccc(S(=O)(=O)c2cccc(N)c2)c1`, the Potency result in experiment [1], in experiment [3], in experiment [4], in experiment [5], in [6] and in experiment [10] was “inactive” throughout. Besides, the Potency entry in experiment [8] and in experiment [9] was “inactive” throughout.

Consider `CC(C)(C)OCC1CO1` (stereo unspecified), for which the Potency entry in experiment [1], in [2], in experiment [3], in [4], in experiment [5] and in [6] was “inactive” throughout. The Potency entry in [10], in [8] and in experiment [9] was “inactive” each time.

Consider `CC[N+](C)(CC)CCOC(=O)C(O)(c1ccccc1)C1CCCCC1` (stereo unspecified), for which the Potency entry in experiment [1], in experiment [2], in experiment [3], in experiment [4], in [5] and in [6] was “inactive” each time. In addition, the Potency entry in experiment [10], in experiment [8] and in [9] was “inactive” in each case.

`CCOC(=O)C(=O)CCc1ccccc1`: the Potency result in experiment [1], in experiment [3], in [4], in experiment [5], in experiment [6] and in experiment [10] was “inactive” throughout. The Potency entry in [8] and in experiment [9] was “inactive” each time.

For `O=C(NCC1CN(c2ccc(N3CCOCC3=O)cc2)C(=O)O1)c1ccc(Cl)s1` (stereo unspecified), the Potency result in experiment [1], in experiment [2], in [3], in experiment [4], in experiment [5] and in [6] was “inactive” throughout. For the same molecule, the Potency entry in [10], in [8] and in [9] was “inactive” each time.

`CC1(c2ccccc2)OC(C(=O)O)=CC1=O` (stereo unspecified): the Potency entry in experiment [1], in experiment [3], in [4], in experiment [5], in experiment [6] and in [10] was “inactive” throughout. The Potency result in [8] and in experiment [9] was “inactive” in each case.

As to `NCc1ccccc1Sc1ccccc1CO`, the Potency result in [1], in experiment [2], in [3], in experiment [4], in experiment [5] and in experiment [6] was “inactive” in each case. For the same molecule, the Potency entry in experiment [10], in [8] and in experiment [9] was “inactive” in each case.

Regarding `CCn1cc(C(=O)O)c(=O)c2cnc(N3CCNCC3)nc21`, the Potency result in [1], in experiment [2], in experiment [3], in experiment [4], in [5] and in experiment [6] was “inactive” throughout. Also, the Potency entry in [10], in [8] and in experiment [9] was “inactive” in each case.

With `CCOC(=O)Cc1cccc2ccccc12`, the Potency entry in [1], in experiment [2], in [3], in [4], in experiment [5] and in experiment [6] was “inactive” throughout. The Potency entry in experiment [10], in experiment [8] and in experiment [9] was “inactive” each time.

`COc1ccc(C)cc1[N+](=O)[O-]`: the Potency result in [1], in [3], in experiment [4], in experiment [5], in experiment [6] and in experiment [10] was “inactive” each time. Further, the Potency entry in experiment [8] and in experiment [9] was “inactive” in each case.

As to `CCCCOC(=O)CCCCCCCC(=O)OCCCC`, the Potency entry in experiment [1], in experiment [2], in experiment [3], in experiment [4], in experiment [5] and in [6] was “inactive” throughout. Moreover, the Potency result in experiment [10], in [8] and in experiment [9] was “inactive” in each case.

With `NCC(=O)CCC(=O)O`, the Potency entry in experiment [1], in experiment [2], in experiment [3], in experiment [4], in experiment [5] and in experiment [6] was “inactive” each time. Further, the Potency entry in [10], in [8] and in experiment [9] was “inactive” throughout.

`CC(=O)NO`: the Potency result in [1], in experiment [2], in experiment [3], in experiment [4], in experiment [5] and in [6] was “inactive” in each case. For the same molecule, the Potency result in experiment [10], in [8] and in experiment [9] was “inactive” each time.

`CC1OC(=O)C(C)OC1=O` (stereo unspecified): the Potency entry in [1], in [3], in experiment [4], in experiment [5], in experiment [6] and in experiment [10] was “inactive” each time. The Potency entry in experiment [8] and in experiment [9] was “inactive” each time.
